Data from the supplement of paper PMC7695840.
Where a name gives a salt, the structure may show the parent alone.

Assays:
[1] = tested on: Staphylococcus aureus MW2 delta-mecA (mecA-); assay: normalized GFP fluorescence (growth of mecA- strain) (fraction of control range); higher = more growth of mecA- strain; conditions: compound concentration: 150 uM; cefoxitin: subinhibitory; fluorescent label: GFP
Procedure, shortened: (§1)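 Pre-induced S. aureus MW2 mecA+ (DsRed) and ΔmecA (GFP) cells were mixed 1:1 in LB with a daily-set subinhibitory cefoxitin dose. They were dispensed at 5 µL/well onto 150 μM compound (1.5% DMSO) in 1536-well plates, single replicate. Growth was 20 h at 37 °C, 90% humidity, unshaken, and DsRed (540/590) and GFP (485/520) were then read. Each channel was scaled per plate between the medians of the single-strain controls. Plates with high No Treatment ratios and rows with DsRed/GFP >10 were excluded.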

[2] = tested on: Staphylococcus aureus MW2 (mecA+); assay: normalized DsRed fluorescence (growth of mecA+ strain) (fraction of control range); higher = more growth of mecA+ strain; conditions: compound concentration: 150 uM; cefoxitin: subinhibitory; fluorescent label: DsRed
Procedure, shortened: as §1

SMILES	normalized GFP fluorescence [1]	normalized DsRed fluorescence [2]
CCCCCCCCCCCCCCCCCCCCCCO	0.3	0.765
O=C(O)CCC(=O)Nc1ccc(S(=O)(=O)Nc2nccs2)cc1	0.332	1.01
CCOC(=O)C(C)(C)Oc1ccc(Cl)cc1	0.258	0.633
CC(C)(C(=O)O)c1ccc(C(O)CCCN2CCC(C(O)(c3ccccc3)c3ccccc3)CC2)cc1 (centres undefined)	0.393	1.03
CN[C@@H]1[C@H](O[C@H]2[C@H](O[C@H]3[C@H](O)[C@@H](O)[C@H](N=C(N)N)[C@@H](O)[C@@H]3N=C(N)N)O[C@@H](C)[C@]2(O)C=O)O[C@@H](CO)[C@H](O)[C@H]1O	0.752	0.69
COCCOC(=O)C1=C(C)NC(C)=C(C(=O)OC/C=C/c2ccccc2)C1c1cccc([N+](=O)[O-])c1 (centres undefined) [Cilnidipine]	0.176	0.777
C[C@H](CS)C(=O)N1CCC[C@H]1C(=O)O	0.232	0.842
CN1C(C(=O)Nc2ccccn2)=C(O)c2ccccc2S1(=O)=O [Piroxicam (Feldene)]	0.0173	0.661
S=P(N1CC1)(N1CC1)N1CC1	0.213	0.86
COCCc1ccc(OCC(O)CNC(C)C)cc1 (centres undefined)	0.861	0.587
C=CC(N)CCC(=O)O (centres undefined)	0.441	0.716
CN1CCC(=C2c3ccccc3CC(=O)c3sccc32)CC1 [Ketotifen fumarate (Zaditor)]	0.402	0.799
OC(CCN1CCCCC1)(c1ccccc1)C1CCCCC1 (centres undefined)	0.277	0.789
Cc1ncc([N+](=O)[O-])n1CC(O)CCl (centres undefined)	0.488	0.705
CC(C)n1c(/C=C/C(O)CC(O)CC(=O)O)c(-c2ccc(F)cc2)c2ccccc21 (centres undefined)	0.0168	0.369
CC(O)C(=O)O.N (centres undefined)	0.217	0.837
CC1=Nc2ccc(Cl)cc2S(=O)(=O)N1	0.259	0.639
CN(C)CC/C=C1/c2ccccc2Sc2ccc(Cl)cc21	0.0199	1.12
CO[C@H]1C[C@@H]2CC[C@@H](C)[C@@](O)(O2)C(=O)C(=O)N2CCCC[C@H]2C(=O)O[C@H]([C@H](C)C[C@@H]2CC[C@@H](OC(=O)C(C)(CO)CO)[C@H](OC)C2)CC(=O)[C@H](C)/C=C(\C)[C@@H](O)[C@@H](OC)C(=O)[C@H](C)C[C@H](C)/C=C/C=C/C=C/1C [Temsirolimus (Torisel)]	-0.00155	1.96
CC(COc1ccccc1)NC(C)C(O)c1ccc(O)cc1 (centres undefined)	0.474	0.631
CC1(C)O[C@@H]2[C@@H](CO[C@@]3(COS(N)(=O)=O)OC(C)(C)O[C@@H]23)O1	0.798	0.547

SMILES	normalized GFP fluorescence [1]	normalized DsRed fluorescence [2]
CCN1CCCC1CNC(=O)c1cc(S(=O)(=O)CC)c(N)cc1OC (centres undefined) [Amisulpride]	0.514	0.816
CC(C)(C)NCC(O)COc1cccc2c1CCC(=O)N2 (centres undefined)	0.243	1.11
CC(=O)O[C@H]1C[C@@H]2CC[C@@H]3[C@H](CC[C@@]4(C)[C@H]3C[C@H]([N+]3(C)CCCCC3)[C@@H]4OC(C)=O)[C@@]2(C)C[C@@H]1N1CCCCC1	0.425	0.572
CN1CCOC(c2ccccc2)c2ccccc2C1 (centres undefined)	0.242	0.81
NNc1nncc2ccccc12	0.383	0.694
Nc1nnc(-c2cccc(Cl)c2Cl)c(N)n1 [Lamotrigine]	-0.0077	1.04
CC(C)(Sc1cc(C(C)(C)C)c(O)c(C(C)(C)C)c1)Sc1cc(C(C)(C)C)c(O)c(C(C)(C)C)c1	0.792	0.839
CC(=O)O[C@]1(C(C)=O)CC[C@H]2[C@@H]3C=C(Cl)C4=CC(=O)[C@@H]5C[C@@H]5[C@]4(C)[C@H]3CC[C@@]21C	0.239	0.593
CN1CCCCC1CCN1c2ccccc2Sc2ccc([S+](C)[O-])cc21 (centres undefined)	0.265	1.16
COc1ccc2[nH]c([S@@+]([O-])Cc3ncc(C)c(OC)c3C)nc2c1	0.281	1.15
CC(C)c1ccc2oc3nc(N)c(C(=O)O)cc3c(=O)c2c1	0.212	0.319
O=c1n(CCCN2CCN(c3cccc(Cl)c3)CC2)nc2ccccn12	0.187	1.1
Nc1ccc(C(=O)NCC(=O)O)cc1	0.297	0.671
O=P(O)(O)C(O)(Cn1ccnc1)P(=O)(O)O [Zoledronic Acid (Zoledronate)]	0.313	0.685
Cc1nc(=O)c2cc(CN(C)c3ccc(C(=O)N[C@@H](CCC(=O)O)C(=O)O)s3)ccc2[nH]1 [Raltitrexed (Tomudex)]	0.657	0.532
Cc1cccc(N(C)C(=S)Oc2ccc3ccccc3c2)c1	0.561	0.911
NS(=O)(=O)c1cc(Cl)c(Cl)c(S(N)(=O)=O)c1 [Dichlorphenamide (Diclofenamide)]	0.31	0.653
CCC(=O)O[C@H](CC(=O)O)C[N+](C)(C)C	0.307	1.23
C[N+](C)(C)CCO.[Cl-]	0.657	0.615
COc1c2occc2cc2ccc(=O)oc12	0.476	0.402
c1ccc2c(CC3=NCCN3)cccc2c1	0.526	0.668

SMILES	normalized GFP fluorescence [1]	normalized DsRed fluorescence [2]
Cc1c(OCC(F)(F)F)ccnc1C[S@@+]([O-])c1nc2ccccc2[nH]1	0.348	0.452
CC(C)(C)c1ccc(C(O)CCCN2CCC(C(O)(c3ccccc3)c3ccccc3)CC2)cc1 (centres undefined)	0.00757	0.056
COC(=O)C1=C(C)NC(C)=C(C(=O)OC(C)C)C1c1cccc2nonc12 (centres undefined)	0.00618	1.51
CCN(CC)CCNC(=O)c1cc(S(C)(=O)=O)ccc1OC	0.437	0.945
CCC1NC(=O)c2cc(S(N)(=O)=O)c(Cl)cc2N1 (centres undefined)	0.601	0.513
CC1=C(/C=C/C(C)=C/C=C/C(C)=C/CO)C(C)(C)CCC1	0.232	0.677
CC(C(=O)O)c1cccc(C(=O)c2ccccc2)c1 (centres undefined)	0.247	0.413
CCc1cccc2c3c([nH]c12)C(CC)(CC(=O)O)OCC3 (centres undefined)	0.0954	0.562
CCN(CC)C(=O)c1cccc(C)c1	0.46	1.18
Clc1ccc(COC(Cn2ccnc2)c2ccc(Cl)cc2Cl)cc1 (centres undefined) [Econazole nitrate (Spectazole)]	-0.00195	0.01
CC(C[N+](C)(C)C)OC(N)=O (centres undefined)	0.554	0.879
CC(C(=O)O)c1ccc(-c2ccccc2)c(F)c1 (centres undefined)	0.201	0.435
OC[C@@H](O)[C@@H](O)[C@H](O)[C@@H](O)CO [Sorbitol (Glucitol)]	0.227	1.15
Cc1c(OCC(F)(F)F)ccnc1C[S+]([O-])c1nc2ccccc2[nH]1 (centres undefined) [Lansoprazole]	0.122	0.553
NC(=O)c1ncn([C@@H]2O[C@H](CO)[C@@H](O)[C@H]2O)n1	0.38	0.58
COc1ccc2[nH]c([S+]([O-])Cc3ncc(C)c(OC)c3C)nc2c1 (centres undefined)	0.481	1.2
CC(O)(CC(=O)O)CC(=O)O	0.226	0.945
CCCc1nn(C)c2c(=O)[nH]c(-c3cc(S(=O)(=O)N4CCN(C)CC4)ccc3OCC)nc12	0.331	0.655
O=C(OOC(=O)c1ccccc1)c1ccccc1	0.437	0.519
CC(C)COCC(CN(Cc1ccccc1)c1ccccc1)N1CCCC1 (centres undefined)	0.00856	0.96
C[N+]1(C)[C@@H]2CC[C@H]1C[C@@H](OC(=O)C(O)c1ccccc1)C2 (some centres undefined)	0.29	0.71

SMILES	normalized GFP fluorescence [1]	normalized DsRed fluorescence [2]
CN(C)CCCN1c2ccccc2Sc2ccc(Cl)cc21	-0.00289	1.26
COc1ccc(CCN(C)CCCC(C#N)(c2ccc(OC)c(OC)c2)C(C)C)cc1OC (centres undefined)	0.734	0.717
CC(=O)O[C@H]1C(=O)[C@@]2(C)[C@H]([C@H](OC(=O)c3ccccc3)[C@]3(O)C[C@H](OC(=O)[C@H](O)[C@@H](NC(=O)c4ccccc4)c4ccccc4)C(C)=C1C3(C)C)[C@]1(OC(C)=O)CO[C@@H]1C[C@@H]2O [Paclitaxel (Taxol)]	0.188	0.669
CC(=O)N(O)CCCCCNC(=O)CCC(=O)N(O)CCCCCNC(=O)CCC(=O)N(O)CCCCCN	0.272	1.26
CCOC(=O)[C@H](CCc1ccccc1)N[C@@H](C)C(=O)N1[C@H](C(=O)O)C[C@@H]2CCC[C@@H]21	0.338	0.71
COC(=O)Nc1nc2cc(C(=O)c3ccc(F)cc3)ccc2[nH]1	0.715	0.661
O=C(CCCCCCC(=O)Nc1ccccc1)NO [Vorinostat (SAHA)]	0.386	0.944
CC(=O)N[C@@H](CS)C(=O)O	0.328	0.653
Cc1cc(NS(=O)(=O)c2ccc(N)cc2)no1	0.0197	0.744
C[C@]12CCC3=C4CCC(=O)C=C4CC[C@H]3[C@@H]1CC[C@@]2(O)CC#N [Dienogest]	0.271	0.746
OCc1ccccc1O	0.351	0.713
COc1ccc(CNc2nc(N3CCC[C@H]3CO)ncc2C(=O)NCc2ncccn2)cc1Cl [Avanafil]	0.53	0.718
CCOc1ccccc1OC(c1ccccc1)C1CNCCO1 (centres undefined) [Reboxetine mesylate]	0.435	0.581
CCC(=O)O[C@]1(C(=O)CCl)[C@@H](C)C[C@H]2[C@@H]3CCC4=CC(=O)C=C[C@]4(C)[C@@]3(F)[C@@H](O)C[C@@]21C [Clobetasol propionate]	-0.000558	1.15
Cc1ccc([C@@H]2O[C@H](CO)[C@@H](O)[C@H](O)[C@H]2O)cc1Cc1ccc(-c2ccc(F)cc2)s1 [Canagliflozin]	-0.0143	0.755
CN(C)CCC(c1ccccc1)c1ccccn1 (centres undefined)	0.504	0.799
CC1(C)O[C@@H]2C[C@H]3[C@@H]4CCC5=CC(=O)C=C[C@]5(C)[C@H]4[C@@H](O)C[C@]3(C)[C@]2(C(=O)CO)O1	0.387	1.36
CCCN[C@H]1CCc2nc(N)sc2C1 [Pramipexole dihydrochloride monohydrate]	0.713	0.597
CN(C(=O)C(Cl)Cl)c1ccc(OC(=O)c2ccco2)cc1	0.156	0.938
